From PubChem
Hits are enriched below; roughly 3.3% of the tested compounds scored in any of these assays.
Tau filament bind: tau filament binding; AID 596; 71,000 compounds, 2% hits; recombinant tau filaments, thioflavin S fluorescence, 15 h; filaments grown with octadecylsulfate alongside compound; Potency, µM (doses to about 57.1 µM); P10636;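 note: actives lower thioflavin S fluorescence by blocking filaments or displacing dye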
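Thioflavine S fluorescence (ex 450, em 510 nm) reports filaments formed from 1 uM human tau plus 30 uM ODS over 15 h at 37 C (10 mM HEPES pH 7.4, 100 mM NaCl, 5 mM DTT); compounds displacing dye or blocking filaments lower signal.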
Pol III holo inh: inhibitors of bacterial DNA polymerase III holoenzyme; reconstituted DNA polymerase III holoenzyme replication, biochemical; Potency, µM (series often up to 57.1 µM); 71,000 compounds, 0.25% hits; AID 603
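Reconstituted *E. coli* holoenzyme (0.35 nM Pol III, 1 nM beta, 154 nM SSB, 2 nM primase) was preincubated with compound for 15 min at RT. Synthesis on 1.4 nM ssM13Gori ran 35 min, then was stopped with PicoGreen/EDTA and read as dsDNA fluorescence.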
TsaE inh: YjeE (TsaE) inhibition, E. coli | P0AF67 | purified YjeE enzyme, qHTS inhibition assay | Potency, µM | 71,000 compounds, 0.05% hits | AID 605
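Purified YjeE (10 uM) with BODIPY Texas Red-labeled ADP probe (2 uM); compounds pin-transferred, 15 min at room temperature. Binding inhibition read as decreased fluorescence polarization; ADP titration as control.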
Hsp90 Hop PPI: changes Hsp90-Hop TPR2A binding signal, up or down; AlphaScreen TPR2A-His6 binding biotin-Hsp90 C-terminal peptide; Potency, µM (titrated, usually from 57 µM); 71,000 compounds, 0.44% hits; AID 595; active = well fitted curve in either direction with a large enough effect; inconclusive = small, poorly fitted or top-dose-only effect, or another doubt
15-hLO inh: inhibitors of human 15-lipoxygenase (ALOX15); P16050; purified 15hLO-1, xylenol orange hydroperoxide absorbance; Potency, µM (top dose mostly 57.1 µM), usual class: inhibitors; 74,000 compounds, 1.4% hits; note: nearly all actives have a fitted effect of over 55% in size
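40 nM 15hLO-1 + cpd, 15 min RT; start w/ 50 uM AA (final), 6 min RT; stop/detect w/ 200 uM XO + 300 uM Fe(II) in 50 mM H2SO4, 30 min; A573/A405. Buffer 25 mM Hepes pH 7.5, 0.01% Triton X-100. No-enzyme wells as negative control.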
Each line names hits and unclear results; the compound was inactive in the other large screens; ! = a repeat was not active. Unless noted, calls come from the whole dose curve; as a rule, active = well fitted curve in the direction sought with a large enough effect; inconclusive = small, poorly fitted or top-dose-only effect, or another doubt; inactive = no such curve, though single readings can be large; an effect the other way counts as inactive or inconclusive.

COc1cccc(Cn2c(=O)c(-c3ccc(F)cc3)nc3cncnc32)c1	Tau filament bind inconclusive, 15-hLO inh inconclusive
Cc1ccc(C(=O)C2CCN(CC(=O)Nc3ccc4c(c3)OCCO4)CC2)cc1	none
C[C@H]1C[C@@H]2[C@H]3CCC4=CC(=O)C=C[C@@]4(C)[C@]3(Cl)[C@@H](Cl)C[C@]2(C)[C@]1(O)C(=O)COP(=O)(O)O	none (no result: 15-hLO inh)
CCOC(=O)c1c(N2C(=O)C3C4C=CC(O4)C3C2=O)sc2c1CCCC2 (stereo not drawn)	15-hLO inh 7.9µM
COc1ccccc1Cn1c(-c2ccco2)nc2nc3ccccc3nc21	Tau filament bind 16µM
COc1ccc(C2c3c(oc4ccccc4c3=O)C(=O)N2c2ccccn2)cc1OC (stereo not drawn)	none
CCOc1ccc(C2c3c(oc4ccccc4c3=O)C(=O)N2c2ccc(C)cn2)cc1OC (stereo not drawn)	Tau filament bind 3.98µM
CC(=O)O[C@H]1CC[C@@]2(C)[C@@H](CC[C@@]3(C)[C@H]2C(=O)C=C2[C@H]4C[C@](C)(C(=O)OCCN5CCCCC5)CC[C@]4(C)CC[C@@]23C)C1(C)C	none (no result: 15-hLO inh)
CCOC(=O)CCc1c(C)c2ccc(O)cc2oc1=O	none
Cc1noc(C(=O)Nc2ccc3c(c2)OCO3)c1Cl	Tau filament bind 10µM
CN1C[C@H](C(=O)N[C@]2(C)O[C@@]3(O)[C@H]4CCCN4C(=O)[C@@H](Cc4ccccc4)N3C2=O)C[C@H]2c3cccc4[nH]cc(c34)C[C@@H]21	none (no result: 15-hLO inh)
O=C1CCCC/C1=C\Nc1ccc(O)cc1	15-hLO inh 20µM
N/C(CSc1nc(-c2ccccc2)c(-c2ccccc2)o1)=N\O	15-hLO inh 13µM
c1ccc(Cn2c(-c3ccco3)nc3nc4ccccc4nc32)cc1	Tau filament bind 7.9µM
COc1cccc(Cn2c(=O)c(-c3cccc(F)c3)nc3cncnc32)c1	Tau filament bind 13µM
Cc1cccc(NC(=O)Cn2nnc(-c3cccs3)n2)c1C	Tau filament bind 12.6µM, Hsp90 Hop PPI inconclusive
O=c1c(-c2ccc(Cl)cc2)nc2cncnc2n1Cc1ccc(F)cc1	Tau filament bind inconclusive
CC(C)(C)NC(=O)c1ccc2nccnc2c1	none
NCCSc1nc(-c2ccccc2)c(-c2ccccc2)o1	none
C=CCn1c(SCC(=O)NCCCC)nc2scc(-c3ccco3)c2c1=O	15-hLO inh 5µM
CO[C@@H]1/C=C\CC(=O)N2CCC[C@@H]2C(=O)OC[C@@H](C)C(=O)OC[C@H]1C	none (no result: Tau filament bind, Pol III holo inh, TsaE inh, Hsp90 Hop PPI)
COc1ccc(NC(=O)C2CCCNC2)cc1OCC(C)C (stereo not drawn)	Tau filament bind 25µM, 15-hLO inh inconclusive
Cc1ccc2ccc3cccc4ccc1c2c34	Hsp90 Hop PPI 39.8µM
NC(CSS(=O)(=O)O)=N[C@@H]1C[C@H]2CC[C@@H]1C2	none
CCOC(=O)c1c(N)sc(C(=O)Nc2ccc3c(c2)OCO3)c1C	none
Cc1ccccc1N1C(=O)C(Cl)=C(N2CCCCCC2)C1=O	Tau filament bind 13µM, Hsp90 Hop PPI inconclusive, 15-hLO inh 10µM
O=C1CCCC=C1[C@H](O)CCCCBr	none (no result: Tau filament bind, Pol III holo inh, TsaE inh, Hsp90 Hop PPI)
COc1cc(C2c3c(oc4cc(C)c(C)cc4c3=O)C(=O)N2c2cc(C)ccn2)ccc1O (stereo not drawn)	Tau filament bind 5.01µM, Hsp90 Hop PPI inconclusive
N#CC1=C2SCN(c3ccc(F)cc3)CN2C(=O)CC1c1cccc(F)c1 (stereo not drawn)	15-hLO inh inconclusive
CCCc1nc2sc3ccccc3c(=O)c2c(=O)n1Cc1ccco1	Tau filament bind 16µM
O=C1c2ccccc2C(=O)C12Cc1ccccc1N1CCN(c3ccccc3)CC12 (stereo not drawn)	Tau filament bind 10µM
CNc1oc(Cc2cccc3ccccc23)nc1C#N	none
O=C(Nc1ccc2c(c1)OCO2)C1COc2ccccc2O1 (stereo not drawn)	Tau filament bind 12.6µM
O=C(O)/C=C\C(=O)Nc1ccc2c(c1)C(=O)c1cc(F)ccc1-2	none
O=C1C(Cl)=C(N2CCCCC2)C(=O)N1c1ccccc1	Hsp90 Hop PPI inconclusive, 15-hLO inh 16µM
S=C(S)NCCCn1ccnc1	none
N#CC1=C2SCN(Cc3ccco3)CN2C(=O)CC1c1cccc2ccccc12 (stereo not drawn)	Tau filament bind inconclusive, 15-hLO inh 7.9µM
CCN1CCCC1CNC(=O)c1ccc(-n2c(=O)c(=O)[nH]c3ccccc32)cc1 (stereo not drawn)	none (no result: Tau filament bind, Pol III holo inh, TsaE inh, Hsp90 Hop PPI)
CCOC(=O)Cc1c(C)c2ccc(N(CC)CC)cc2oc1=O	Hsp90 Hop PPI 25µM
Cc1ccc2c(c1)N[C@H](c1ccc(C(=O)O)cc1)c1cccn1-2	none
c1ccc2c(CC3=NCCN3)cccc2c1	none
COc1ccc(OC)c(NC(=O)c2cc(-c3cc(Cl)ccc3O)n[nH]2)c1	none
Cc1nn2cc(-c3ccccc3)nc2s1	15-hLO inh 25µM
Cc1cc(C)c2c(c1)-c1c(ssc1=S)C(C)(C)N2C(=O)CSc1nncn1C	Tau filament bind 2µM, 15-hLO inh inconclusive
